We go through 11 compounds from publication PMC5540273 (PLoS ONE, 2017).

Test systems include PIK3CD; PIK3CG; PIKFYVE; PIM1; PIM2; PIM3; PIP5K1A; PIP5K1C; PIP5K2B; PKMYT1; PKN1; PKN2; PLK1; PLK2; PLK3; PLK4.
Settings in all cases: concentration: 1 μM, replicates: in singlicate; n = 1
The subject of a further experiment is T1, PIK4CB.
T1 construct: gene PI4KB

The next experiment relates to T2, PIP5K2C.
T2 construct: gene PIP4K2C

The test system of a further experiment is T3, PKAC-alpha.
T3 construct: gene PRKACA

The test system of the next experiment is T4, PKAC-beta.
T4 construct: gene PRKACB
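Note: KINOMEscan kinase panel screen.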

Turning to `Clc1ccc(-c2cc(-c3c[nH]nc3-c3ccccn3)ccn2)cc1` [GW681251], the “%Inh” value came out at 0% with PIK3CD; 0% with PIK3CG; 4% with PIK4CB; 0% in the experiment on PIKFYVE; 0% with PIM1; 30% in the experiment on PIM2. Moreover, the “%Inh” value in the experiment with PIM3 worked out at 0%; with PIP5K1A, 16%; in the experiment with PIP5K1C it was 79%; with PIP5K2B, 22%; in the experiment with PIP5K2C, 39%; with PKAC-alpha, 0%. Besides, the “%Inh” value stood at 0% with PKAC-beta; 7% with PKMYT1; 0% in the experiment on PKN1; 0% in the experiment with PKN2; 0% in the experiment with PLK1; 0% with PLK2. Further, the “%Inh” value stood at 0% with PLK3 and 4% with PLK4.
For the compound `Cn1ccc2ncnc(Oc3ccc(NC(=O)Nc4cccnc4)c(Cl)c3)c21`, the “%Inh” value in the experiment with PIK3CD is on record as 8%; with PIK3CG, 7%; in the experiment with PIK4CB, 0%; in the experiment on PIKFYVE it was 0%; in the experiment on PIM1 it was 1%; in the experiment on PIM2, 0%. The “%Inh” value was found to be 0% in the experiment with PIM3; 0% in the experiment with PIP5K1A; 1% in the experiment on PIP5K1C; 35% with PIP5K2B; 0% in the experiment on PIP5K2C; 7% with PKAC-alpha. For the same compound, the “%Inh” value with PKAC-beta worked out at 0%; in the experiment with PKMYT1, 0%; with PKN1, 0%; in the experiment on PKN2, 0%; in the experiment with PLK1, 0%; with PLK2, 5%. In addition, the “%Inh” value in the experiment on PLK3 and in the experiment with PLK4 was 11% each time.
As to `CC(=O)Nc1n[nH]c2ncc(-c3ccccc3)cc12` [SB-548492], the “%Inh” value is reported as 0% in the experiment on PIK3CD; 26% with PIK3CG; 44% with PIK4CB; 0% in the experiment on PIKFYVE; 7% with PIM1; 0% in the experiment on PIM2. In addition, the “%Inh” value with PIM3 came out at 14%; in the experiment with PIP5K1A it was 10%; with PIP5K1C, 0%; with PIP5K2B, 8%; in the experiment with PIP5K2C it was 0%; in the experiment with PKAC-alpha, 0%. For the same compound, the “%Inh” value with PKAC-beta was 14%; with PKMYT1, 0%; in the experiment with PKN1 it was 0%; in the experiment on PKN2, 29%; with PLK1, 1%; in the experiment on PLK2, 27%. The “%Inh” value in the experiment with PLK3 is 25%; in the experiment on PLK4 it was 8%.
With `Nc1nccc2scc(-c3ccc4c(c3)CCN4C(=O)Cc3cc(F)ccc3F)c12` [GSK2587663], the “%Inh” value in the experiment on PIK3CD, in the experiment with PIK3CG, with PIK4CB, in the experiment with PIKFYVE, in the experiment with PIM1 and in the experiment with PIM2 was 0% throughout. Further, the “%Inh” value with PIM3 came to 0%; with PIP5K1A it was 0%; with PIP5K1C it was 49%; in the experiment with PIP5K2B, 13%; with PIP5K2C it was 13%; in the experiment with PKAC-alpha, 0%. For the same compound, the “%Inh” value came to 12% in the experiment with PKAC-beta; 1% in the experiment on PKMYT1; 0% with PKN1; 0% with PKN2; 0% with PLK1; 0% in the experiment on PLK2. Further, the “%Inh” value in the experiment with PLK3 and with PLK4 was 0% each time.
For `Clc1cccc(-c2nc(Nc3ccncc3)c3ccccc3n2)c1` [GW873004], the “%Inh” value in the experiment on PIK3CD came to 0%; in the experiment on PIK3CG, 0%; in the experiment on PIK4CB, 0%; with PIKFYVE, 61%; in the experiment on PIM1, 4%; with PIM2, 11%. Besides, the “%Inh” value was 0% in the experiment on PIM3; 22% in the experiment with PIP5K1A; 33% with PIP5K1C; 0% in the experiment on PIP5K2B; 49% in the experiment on PIP5K2C; 2% in the experiment on PKAC-alpha. The “%Inh” value was found to be 60% in the experiment on PKAC-beta; 0% in the experiment on PKMYT1; 0% in the experiment with PKN1; 20% with PKN2; 17% in the experiment with PLK1; 0% in the experiment with PLK2. Further, the “%Inh” value with PLK3 and in the experiment with PLK4 was 0% each time.
For the compound `Cn1ccc2ncnc(Nc3ccc(Oc4cccc(Cl)c4)c(Cl)c3)c21`, the “%Inh” value in the experiment on PIK3CD is 8%; in the experiment with PIK3CG, 8%; in the experiment on PIK4CB, 0%; with PIKFYVE, 0%; in the experiment with PIM1, 8%; in the experiment on PIM2, 17%. For the same compound, the “%Inh” value in the experiment with PIM3 worked out at 22%; in the experiment on PIP5K1A, 0%; in the experiment on PIP5K1C, 0%; in the experiment on PIP5K2B, 54%; in the experiment on PIP5K2C it was 22%; in the experiment on PKAC-alpha it was 4%. For the same compound, the “%Inh” value is reported as 0% in the experiment with PKAC-beta; 0% with PKMYT1; 0% in the experiment on PKN1; 0% in the experiment on PKN2; 0% in the experiment with PLK1; 30% in the experiment on PLK2. Moreover, the “%Inh” value with PLK3 is 24%; in the experiment with PLK4 it was 26%.
On to `COc1ccc(Nc2nccc(N3CCC(NC(=O)Nc4ccc5c(c4)OCO5)C3)n2)cc1` (stereo not shown) [GSK1379745], for which the “%Inh” value in the experiment with PIK3CD was 5%; in the experiment on PIK3CG, 0%; with PIK4CB it was 14%; in the experiment on PIKFYVE it was 14%; in the experiment on PIM1, 9%; with PIM2 it was 0%. The “%Inh” value in the experiment with PIM3 is listed as 0%; with PIP5K1A, 11%; with PIP5K1C, 51%; in the experiment on PIP5K2B, 40%; with PIP5K2C it was 44%; in the experiment on PKAC-alpha it was 5%. The “%Inh” value is given as 5% in the experiment with PKAC-beta; 0% in the experiment with PKMYT1; 38% with PKN1; 0% in the experiment on PKN2; 8% with PLK1; 0% in the experiment on PLK2. Also, the “%Inh” value in the experiment with PLK3 and in the experiment on PLK4 was 0% in each case.
As to `Nc1nc(-c2cccnc2)c(-c2ccnc3ccccc23)s1` [GW684083], the “%Inh” value came to 0% with PIK3CD; 0% in the experiment on PIK3CG; 0% in the experiment with PIK4CB; 12% in the experiment on PIKFYVE; 0% with PIM1; 0% with PIM2. The “%Inh” value with PIM3 is 0%; in the experiment on PIP5K1A, 25%; with PIP5K1C, 58%; with PIP5K2B, 0%; in the experiment with PIP5K2C, 51%; in the experiment on PKAC-alpha, 0%. Also, the “%Inh” value in the experiment on PKAC-beta, in the experiment on PKMYT1, in the experiment on PKN1, in the experiment on PKN2, with PLK1 and in the experiment on PLK2 was 0% throughout. Also, the “%Inh” value with PLK3 and in the experiment on PLK4 was 0% throughout.
For the compound `N#Cc1ccc(Oc2ccc(Nc3ncnc4cc[nH]c34)cc2Cl)cc1`, the “%Inh” value is given as 36% in the experiment on PIK3CD; 0% in the experiment with PIK3CG; 0% with PIK4CB; 7% in the experiment with PIKFYVE; 20% in the experiment with PIM1; 6% in the experiment with PIM2. In addition, the “%Inh” value in the experiment on PIM3 was 29%; with PIP5K1A it was 0%; with PIP5K1C, 0%; in the experiment on PIP5K2B, 11%; in the experiment with PIP5K2C, 0%; in the experiment on PKAC-alpha, 8%. The “%Inh” value worked out at 0% in the experiment on PKAC-beta; 19% with PKMYT1; 0% in the experiment on PKN1; 0% in the experiment on PKN2; 4% in the experiment with PLK1; 5% in the experiment with PLK2. For the same compound, the figures for the “%Inh” value in the experiment with PLK3 and with PLK4 were 11% and 21%, respectively.
In the case of `Nc1nc(-c2ccccn2)c(-c2ccnc3ccccc23)s1` [GW548057], the “%Inh” value in the experiment on PIK3CD turned out to be 0%; in the experiment on PIK3CG, 10%; with PIK4CB it was 0%; with PIKFYVE, 33%; with PIM1 it was 0%; in the experiment with PIM2, 0%. Moreover, the “%Inh” value in the experiment with PIM3 is 0%; with PIP5K1A, 54%; in the experiment on PIP5K1C, 87%; in the experiment with PIP5K2B it was 14%; in the experiment with PIP5K2C, 57%; in the experiment with PKAC-alpha, 0%. For the same compound, the “%Inh” value was found to be 4% with PKAC-beta; 0% in the experiment with PKMYT1; 0% in the experiment with PKN1; 9% with PKN2; 0% with PLK1; 0% in the experiment with PLK2. For the same compound, the entries for the “%Inh” value in the experiment with PLK3 and in the experiment with PLK4 were 0% and 14%, respectively.
For the compound `Fc1ccc(Nc2nccc(-c3c(-c4ccc(Cl)cc4)nn4ncccc34)n2)cc1F` [GW829058], the “%Inh” value turned out to be 54% with PIK3CD; 18% with PIK3CG; 32% in the experiment with PIK4CB; 20% with PIKFYVE; 31% in the experiment with PIM1; 11% in the experiment on PIM2. Moreover, the “%Inh” value is reported as 24% in the experiment on PIM3; 13% in the experiment on PIP5K1A; 54% with PIP5K1C; 14% in the experiment with PIP5K2B; 20% with PIP5K2C; 15% with PKAC-alpha. Also, the “%Inh” value in the experiment on PKAC-beta is 24%; with PKMYT1, 4%; in the experiment with PKN1, 4%; in the experiment on PKN2 it was 13%; in the experiment with PLK1 it was 32%; in the experiment on PLK2, 36%. For the same compound, the “%Inh” value in the experiment with PLK3 is 20%; with PLK4, 29%.
